In PubChem BioAssay AID602310 (National Center for Advancing Translational Sciences (NCATS), 2012):
In all, about 410,000 compounds went through this assay and about 310 (0.076%) were called active. Not shown: some 2% with an inconclusive outcome. The sample holds actives, similar compounds and a random draw of the others, so the mix is not that of the screen. Calls come from the whole dose curve; as a rule, active = well fitted curve in the direction sought with a large enough effect; inconclusive = small, poorly fitted or top-dose-only effect; inactive = flat fitted curve, though single readings scatter.

These molecules were tested against DNA dC->dU-editing enzyme APOBEC-3G (Homo sapiens) (UniProt Q9HC16) (assay: qHTS for Inhibitors of Vif-A3G Interactions: qHTS). Conditions: HeLa A3G-eYFP + Vif (tagged APOBEC3G with the HIV-1 protein that degrades it), YFP fluorescence, overnight; series mostly up to 46.1 µM; activity, negative = active: at the top concentration.
Description: The recent discovery and characterization of host restriction factors, which provide a potent defense to invading retroviruses, has provided new targets for antiviral drug development. APOBEC3G (A3G) and APOBEC3F (A3F) are potent cytidine deaminases that block HIV-1 replication; HIV-1 expresses the Vif protein, which counteracts A3G and A3F by binding to them and inducing their proteasomal degradation. The Vif-A3G and Vif-A3F interactions provide two potential targets for development of small molecules which can interfere with the ability of Vif to degrade A3G or A3F. […] To identify inhibitors that can interfere with Vif mediated degradation of A3G and A3F, we have developed Hela cell lines that stably express A3G or A3F tagged with eYFP at the C-terminal end (A3G-eYFP or A3F-eYFP, respectively) and Vif. In the absence of an inhibitor, Vif induces degradation of A3G-eYFP and A3F-eYFP, and the cells are not fluorescent. In the presence of an inhibitor, it is expected that Vif will be unable to degrade A3G-eYFP and/or A3F-eYFP, resulting in an increase in yellow fluorescence. In this assays Vif A3G was screened against the Molecular Library Small Molecule Repository (MLSMR). NIH Chemical Genomics Center [NCGC] NIH Molecular Libraries Probe Centers Network [MLPCN] MLPCN Grant: MH093245 Assay Submitter (PI): Vinay Pathak, National Cancer Institute
5 uL of 700 cells/well of A3G-YFP cells are dispensed into black, clear bottom plates. The plates are incubated overnight at 37 deg C. 23 nL of compounds are added by pintool. The plates are incubated overnight at 37 deg C and then read on the TTP Acumen (Ex 488/ Em 500-530).
% is set by controls: 0 for no effect and ±100 for the full control effect; potency is the fitted concentration of half-maximal effect.
Note: nearly all actives have a fitted effect of over 60% in size.
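Throughout, for activity, negative = active: hits raise eYFP signal because A3G escapes Vif-driven loss.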

Sequence of DNA dC->dU-editing enzyme APOBEC-3G (Homo sapiens) (Q9HC16 whole entry, looked up): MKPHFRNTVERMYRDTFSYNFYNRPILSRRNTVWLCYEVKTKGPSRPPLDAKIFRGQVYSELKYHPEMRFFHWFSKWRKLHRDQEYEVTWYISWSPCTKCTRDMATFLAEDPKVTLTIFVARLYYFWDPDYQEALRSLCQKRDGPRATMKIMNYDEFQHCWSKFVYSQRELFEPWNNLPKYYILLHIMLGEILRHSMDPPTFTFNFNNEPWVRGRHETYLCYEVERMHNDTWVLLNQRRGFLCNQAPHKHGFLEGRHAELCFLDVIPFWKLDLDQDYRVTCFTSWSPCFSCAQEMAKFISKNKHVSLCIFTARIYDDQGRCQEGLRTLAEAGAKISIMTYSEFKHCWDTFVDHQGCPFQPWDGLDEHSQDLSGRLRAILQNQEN

SMILES | activity, negative = active | Potency
CCN(CC)c1ccc(/C=C/c2c(C)cnc3ccc(C)cc23)cc1 | -14.3% (inactive) | 
OCCNc1ncnc2oc(-c3ccco3)c(-c3ccco3)c12 | -5.55% (inactive) | 
N#Cc1ccc[n+](CC(=O)c2ccc(O)c(O)c2)c1 | 1.87% (inactive) | 
CC(C)(C)NC(=O)CSc1nc(-c2ccc(F)cc2)cc(C(F)(F)F)n1 | 1.1% (inactive) | 
COc1cc2nc(C#Cc3nc4cc(OC)c(OC)cc4[nH]3)[nH]c2cc1OC | 0.338% (inactive) | 
CN(C)c1ccc(C=Nc2ccc(/C=C/c3ccnc4ccccc34)cc2)cc1 | -29.8% (inactive) | 
CN(C)C1=C2C=CC=CC2/C(=C2/C=Cc3ccccc32)C=C1 (stereo not given) | -6.13% (inactive) | 
CCCn1ccc2c(OCC(=O)NCc3ccc(F)cc3)cccc2c1=O | -0.319% (inactive) | 
O=S(=O)(c1cccc(C(F)(F)F)c1)N1CCN(c2nc(-c3cccs3)nc3ccccc23)CC1 | 0.472% (inactive) | 
CNCCCOc1cc2nc(N3CCCN(C)CC3)nc(NC3CCN(C)CC3)c2cc1OC | 2.66% (inactive) | 
COc1ccc(CC(=O)NCCc2sc3nc(-c4ccc(OC)cc4)nn3c2C)cc1 | 7.95% (inactive) | 
O=C(O)C1=C/C(=C/C=[N+]2c3cc(O)c(O[C@H]4OC(CO)[C@@H](O)[C@@H](O)[C@@H]4O)cc3C[C@@H]2C(=O)[O-])C[C@H](C(=O)O)N1 (stereo not given in full) | 1.5% (inactive) | 
COc1ccc(/C=C/c2ccccn2)cc1OC | 0.196% (inactive) | 
CC(C)(C)n1ncc2c(=O)n(Cc3ccc(C(=O)c4ccccc4)cc3)cnc21 | -0.656% (inactive) | 
CCOC(=O)c1scc(-c2ccc(C)cc2)c1S(=O)(=O)Nc1cc(C)ccc1C | 2.25% (inactive) | 
Cc1ccc(C(=O)COC(=O)C(Cc2c[nH]c3ccccc23)NC(=O)c2ccc(Br)cc2)cc1 (stereo not given) | 2.11% (inactive) | 
O=C(CSc1ncc(S(=O)(=O)c2ccc(Br)cc2)c(=O)[nH]1)Nc1ccc2c(c1)OCCO2 | -0.105% (inactive) | 
Cc1cc(C)cc(NC(=O)CSc2nc3nccnc3c(=O)n2CCc2c[nH]c3ccccc23)c1 | 6.02% (inactive) | 
CCOC(=O)C1CCC(CN(Cc2ccc(OC)cc2)S(=O)(=O)c2ccc(F)c(C(=O)Nc3cc(C)ccc3C)c2)CC1 (stereo not given) | -1.77% (inactive) | 
Cc1ccc(NC(=O)CCCn2c(=O)c3cccn3c3ccccc32)cc1Cl | 4.11% (inactive) | 
C/C=C/NNC(=O)Cc1ccc(OC)cc1 | -19.1% (inactive) | 
C[n+]1ccc(/C=C/c2c[nH]c3ccccc23)cc1 |  | 11.2 µM (active)
COc1cc2[nH]c(C)c(CCN3CCN(c4ccccc4)CC3)c2cc1OC | 1.15% (inactive) | 
CCOc1ccc(C(=O)/C=C/c2cn(CC(O)CN3CCCCCC3)c3ccccc23)cc1 (stereo not given) | -4.47% (inactive) | 
O=C(COc1ccccc1C(=O)Nc1ccccc1)Nc1cccc(F)c1 | -2.9% (inactive) | 

SMILES | activity, negative = active | Potency
CC(C)(C)c1ccc(C(=O)NCC(c2ccc(Cl)cc2)N2CCOCC2)cc1 (stereo not given) | 1.59% (inactive) | 
Cc1cc(C)c2oc(C(=O)Nc3c(C(=O)Nc4ccccc4)oc4ccccc34)cc(=O)c2c1 | 3.43% (inactive) | 
CO[C@H]1O[C@@H]2O[C@@]3(C)CC[C@@H]4[C@@H](C)CC[C@@H]([C@H]1C)[C@@]24OO3 | -4.35% (inactive) | 
O=C(Nc1ccccc1F)C(c1ccccc1)N1Cc2ccccc2C1=O (stereo not given) | -0.9% (inactive) | 
CCc1ccc(S(=O)(=O)n2ccnc2)cc1 | 0.941% (inactive) | 
CCOc1ccccc1NC(=O)Cn1c(=O)n(-c2cccc(C)c2)c(=O)c2c1c1cc(OC)ccc1n2C | 0.805% (inactive) | 
OCC(O)C(O)C(O)C(O)C=Nc1ccc(/C=C/c2ccnc3ccccc23)cc1 (stereo not given) | -13.5% (inactive) | 
Nc1ncnc2nnsc12 | -0.535% (inactive) | 
CN1CCN(/[N+]([O-])=N/Oc2ccc([N+](=O)[O-])cc2[N+](=O)[O-])CC1 | -2.57% (inactive) | 
CS(=O)c1ccc(/C=C2\C=Cc3ccccc32)cc1 (stereo not given) | -4.01% (inactive) | 
O=C(c1cnn2c1NC(=C1CC1)C=C2C(F)F)N1CCc2ccccc2C1 | 2.57% (inactive) | 
COc1ccc(N2CCN(c3nc(-c4ccccc4F)nc4ccccc34)CC2)cc1 | 1.44% (inactive) | 
Cc1c(Cl)cccc1NC(=O)CCS(=O)(=O)c1ccc2c(c1)oc(=O)n2C | 1.33% (inactive) | 
Cc1cccc(N2CCN(C(=O)CCSCc3ccccc3F)CC2)c1C | 3.33% (inactive) | 
O=C1CCC[C@@H]2C[C@@]3(C[C@@H]4CCN1[C@H]24)Nc1ccccc1NC3=NCc1ccccc1 | -3.5% (inactive) | 
O=C(Nc1ccc([N+](=O)[O-])cc1)c1cnn2c1NC(=C1CC1)C=C2C(F)F | 0.78% (inactive) | 
O=C(NCC(c1ccco1)S(=O)(=O)c1cccs1)c1ccc(F)cc1 (stereo not given) | -0.334% (inactive) | 
CCCCn1c(CNC(=O)C23CC4CC(CC(C4)C2)C3)nnc1SCC(=O)Nc1ccc(C)cc1 | -0.393% (inactive) | 
CCOc1ccccc1C(=O)NCc1ccc2c(c1)CCN2C(=O)c1ccc(F)cc1 | 0.357% (inactive) | 
Cc1nn(CC(=O)N2CCN(c3cccc(C(F)(F)F)c3)CC2)c(=O)c2cc3sccc3n12 | 1.37% (inactive) | 
COc1ccc(CCNC(=O)Cn2c(=O)cc(C(F)(F)F)c3c(C)nn(C)c32)c(OC)c1 | 4.39% (inactive) | 
COc1cc(OC)c(NC(=O)c2c3c(nn2C)-c2ccccc2SC3)cc1Cl | 3.23% (inactive) | 
CCCCS(=O)(=O)c1oc(-c2cccs2)nc1S(=O)(=O)c1ccccc1 | -18.8% (inactive) | 
CC(C)(C)c1ccc(C(=O)C[N+]2(C)CCCc3ccccc32)cc1 (stereo not given) | 1.9% (inactive) | 
CCC(=O)N1CCc2cc(Br)cc(S(=O)(=O)CCC(=O)NCc3ccccc3OC)c21 | 0.639% (inactive) | 

SMILES | activity, negative = active | Potency
CCn1c(CNc2ccc(OC)cc2)nnc1SCC(=O)c1ccc(OC)cc1 | 0.533% (inactive) | 
COc1ccc(S(=O)(=O)NCC(c2ccc(N(C)C)cc2)N2CCc3ccccc32)cc1OC (stereo not given) | 3.67% (inactive) | 
COc1ccc(CN2CCC(=O)c3ccccc3S2(=O)=O)cc1 | -0.629% (inactive) | 
Cc1cccc(N2CCN(S(=O)(=O)c3ccc4[nH]c5c(c4c3)CCCCC5)CC2)c1C | -0.718% (inactive) | 
O=C(Nc1ccc(Cl)cc1)c1cnn2c1NC(=C1CC1)C=C2C(F)F | -0.955% (inactive) | 
O=C(CSc1nc(-c2cccc(F)c2)[nH]c1-c1ccccc1)Nc1ccc2c(c1)OCO2 | 1.68% (inactive) | 
Cc1ccc(-c2nn3c(=O)cc(CN4CCN(S(=O)(=O)c5ccc(Cl)cc5)CC4)nc3s2)cc1 | -0.363% (inactive) | 
CC1(C)Cc2ccccc2-c2c[nH]c(=O)n21 | 1.1% (inactive) | 
O=C1NC(c2cccc(Cl)c2)Nc2ccccc21 (stereo not given) |  | 11.2 µM (active)
CCc1nnc(SCc2c(F)cccc2Cl)c2cc3sccc3n12 | -1.5% (inactive) | 
COc1ccc(CNC(=O)Cn2nnc(-c3ccc(S(C)(=O)=O)cc3)n2)cc1 | 2.9% (inactive) | 
CCOC(=O)c1c(C)[nH]c(C)c1S(=O)(=O)NCC(=O)NCc1cccc(C)c1 | -0.939% (inactive) | 
CCOC(=O)N1CCC(NC(=O)c2cnn(-c3cccc(C)c3)c2C2CCN(C(=O)OC(C)(C)C)CC2)CC1 | 1.48% (inactive) | 
CC(NC(=O)c1cc2c(=O)n3ccccc3nc2n(C(C)C)c1=N)c1ccccc1 (stereo not given) | 2.26% (inactive) | 
Cc1cc(NS(=O)(=O)c2ccc3oc(=O)c4ncn(C)c4c3c2)ccc1Br | -20.5% (inactive) | 
COC(=O)c1cc(NC(=O)CCS(=O)(=O)c2cc(Br)cc3c2N(C(=O)C2CC2)CC3)cc(C(=O)OC)c1 | 1.17% (inactive) | 
CN(C)c1ccc(/C=C/c2c3ccccc3nc3ccccc23)cc1 | -16.4% (inactive) | 
CCOc1ccc(-c2cc3nc(C4CCN(C(=O)OC(C)(C)C)CC4)c(C(=O)Nc4ccc(C(=O)OC)cc4)cn3n2)cc1 | 0.118% (inactive) | 
Cc1oc2c(c1C(=O)Nc1ccc(F)c(F)c1)C1=NCCN1C=N2 | 2.52% (inactive) | 
Cc1c(C(=O)Nc2cccc(Cl)c2)oc2ccc(S(=O)(=O)N3CCOCC3)cc12 | -4.72% (inactive) | 
Cc1cccc(CN2Cc3cccc4c3[C@H](C=CC4)CC2=S)c1 | 3.11% (inactive) | 
C(=Nc1ccc(/C=C/c2ccnc3ccccc23)cc1)c1cc2c3c(c1)CCCN3CCC2 | 2.24% (inactive) | 
CCN(CC)/[N+]([O-])=N/OCOC(=O)Cc1c(C)n(C(=O)c2ccc(Cl)cc2)c2ccc(OC)cc12 | -2.29% (inactive) | 
CN(C(=N)N)c1ccc(/C=C2\C=Cc3ccccc32)cc1 | 0.609% (inactive) | 
Cc1ccccc1NC(=O)c1c(NC(=O)c2ccccc2F)sc2c1CCC(C)C2 (stereo not given) | 2.58% (inactive) | 

SMILES | activity, negative = active | Potency
CC1CC1C(=O)OCC(=O)Nc1cccc(F)c1 (stereo not given) | -0.831% (inactive) | 
CN(C)c1ccc(/C=C2\C=Cc3ccccc32)cc1Br | -3.17% (inactive) | 
Cc1ccc2onc(CC(=O)N3CCN(c4ccc(Cl)cc4)CC3)c2c1 | 0.252% (inactive) | 
CCOC(=O)c1ccc(NC(=O)c2c(NCc3cccs3)sc3c2CCCC3)cc1 | 5.26% (inactive) | 
Cc1csc[n+]1CCC1CCCCC1 | 1.21% (inactive) | 
CS(=O)(=O)c1ccc(-c2nnc(NC(=O)c3ccc4c(c3)OCCO4)o2)cc1 | 5.26% (inactive) | 
CN(C)c1ccc(/C=c2\[nH]c(=O)/c(=C/c3ccc(N(C)C)cc3)[nH]c2=O)cc1 | -0.485% (inactive) | 
Cc1ccccc1CSCCNC(=O)C1CCN(S(=O)(=O)Cc2ccccc2)CC1 | 2.97% (inactive) | 
Cc1cccn2c(=O)c3cc(C(=O)NC(C)c4ccccc4)c(=N)n(CCCO)c3nc12 (stereo not given) | 1.93% (inactive) | 
CCCNC(=O)C1CCN(c2nc3ccc(C)cc3[nH]2)CC1 | 0.307% (inactive) | 
CCOc1cccc2c1N[C@@H](c1ccc(C(=O)O)cc1)[C@H]1CC=C[C@@H]21 | 1.39% (inactive) | 
Cn1nnnc1SCCNCc1ccc(Cl)c(Cl)c1 | -0.946% (inactive) | 
COc1ccc(OC)c(NC(=O)CSc2nc3ccccc3nc2N2CCCCC2)c1 | -8.14% (inactive) | 
CCN(CC)C(=O)CSC(Nc1cccc(F)c1)=C(C#N)C#N |  | 12.6 µM (active)
CCOc1ccccc1NC(=O)CN1CCN(S(=O)(=O)c2ccc(Br)cc2)CC1 | 1.45% (inactive) | 
CCc1cc2c(cc3c(=O)n(CC(=O)N4CCN(c5cc(Cl)ccc5C)CC4)nc(CC)n32)s1 | 0.482% (inactive) | 
CCN1CCN(CCCNC(=O)c2ccc3c(c2)sc2nc(-c4ccc(OC)cc4)cn23)CC1 | 1.57% (inactive) | 
COc1cc(OC)c(OC)cc1/C=C/c1nc2ccccc2c(=O)n1-c1ccc(Br)c(C)c1 | -5.3% (inactive) | 
CCOC(=O)N1CCc2c(sc(NCc3cccc(F)c3)c2C(=O)Nc2ccccc2OCC)C1 | -3.66% (inactive) | 
O=C(C[n+]1ccncc1)c1ccc2c(c1)CCCC2 | -7.56% (inactive) | 
Cc1c(CCO)sc[n+]1CC(=O)c1ccc2ccccc2c1 | 0.145% (inactive) | 
Cc1ncc(CO)c(/C=N/NC(=O)c2cccc(S(=O)(=O)N3CCCC3)c2)c1O | -0.256% (inactive) | 
COc1cccc(NC(=O)Nc2ccc3c(c2)N(C)C(=O)c2ccccc2S3)c1 | -13% (inactive) | 
Cc1cc(NC(=O)C2CCC(CNS(=O)(=O)c3ccc(Br)s3)CC2)ccc1Br (stereo not given) | 0.952% (inactive) | 
O=C(Nc1ccccc1C(F)(F)F)c1nc(S(=O)(=O)Cc2ccccc2F)ncc1Cl | -25.9% (inactive) | 
